This passage reports z-score results from PubChem BioAssay.

Structures are written as SMILES.

A short description of this assay: basal MM1S mitochondrial membrane potential changes, profiling panel, cell-based, JC-1 fluorescence, 24 h, 100 nL compound (AID 1170). Further: test concentration not given here. Particulars: higher = more signal.
The compound `CCCC[C@@H](O)C1=C(COC)Cn2c(=O)n(-c3ccccc3)c(=O)n2[C@H]1CO` had a z-score of 0.794. The same measure for `CCN(CC)c1ccc(N2CC=CC34O[C@@H]5C=CCOC(=O)[C@@H]5[C@H]3C(=O)N(CCCO)[C@@H]4C2=O)cc1` (stereo not given in full): 0.536.

Compound `COCCOC(=O)N1C(=O)[C@@]2(c3cc(C#CCC(C(=O)OC)C(=O)OC)ccc31)[C@H](c1ccc(OCCO)cc1)N1[C@H](c3ccccc3)[C@H](c3ccccc3)OC(=O)[C@H]1[C@@H]2C(=O)N1CCCCCCC1` gave a z-score of -1.15. Consider `CCOC(=O)C1=CC[C@@H](c2ccc(F)cc2)N(S(=O)(=O)c2ccc(C)cc2)[C@H]1c1ccc([N+](=O)[O-])cc1`, for which the z-score is -0.862. To `COC(=O)c1c(CC[C@@H](CO)NC(=O)N[C@@H](Cc2ccccc2)Cn2cc(-c3cncn3C)nn2)oc(C(C)=O)c1C(=O)OC` belongs -0.322. The same measure for `O=C(NCCO)C1=C[C@H](Oc2ccccc2I)[C@@H](O)[C@H](NCc2ccc(F)cc2)C1`: 0.185; for `CCCCN1CC=CC23O[C@@H]4/C=C\CCC(C)OC(=O)C4[C@H]2C(=O)N(C(C)CO)[C@@H]3C1=O` (stereo not given in full): -1.13; for `CC(C)C[C@@H]1NC(=O)C([C@@H](C)OCc2ccccc2)NC(=O)[C@@]23C(=O)N[C@@H](Cc4ccccc4)C2[C@H](C)[C@@]2(C)O[C@H]2C3/C=C/CC/C=C/CNC1=O` (stereo not given in full): -0.638.

The compound `COCCOC(=O)N1C(=O)[C@@]2(c3cc(C#CCCO)ccc31)[C@H](C(=O)N1CCc3cc(OC)c(OC)cc3C1)[C@H]1C(=O)O[C@H](c3ccccc3)[C@H](c3ccccc3)N1[C@@H]2c1ccccc1OCCO` displayed a z-score of -1.23. To `COc1ccc([Si](C)(C)[C@H]2[C@H](CC(=O)N3Cc4ccccc4C[C@H]3CO)O[C@@]3(C(=O)N(Cc4cccc(N5C(=O)c6cccc7cccc5c67)c4)c4ccccc43)[C@@H]2C)cc1` belongs -1.72; to `CN1C(=O)C2C(C1=O)C1C=C(c3ccc(CO)cc3)C2C(c2cccs2)N1C` (stereo not given), 0.172.

For the compound `CC(C)CNC(=O)[C@@]1(C)c2ccccc2C(=O)N(Cc2cc(F)cc(C(F)(F)F)c2)[C@H]1c1ccc(CO)cc1`, the z-score worked out at 0.0607. The same measure for `COc1ccc([Si](C)(C)[C@H]2[C@H](CCO)O[C@@]3(C(=O)N(Cc4ccc(N5CCOC5=O)cc4)c4ccccc43)[C@@H]2C)cc1`: -1.49.

As to `CCCC=C(CCC)[C@@H](NC(=O)c1ccco1)c1ccc(C(=O)OC)cc1`, the z-score is -2.86. In turn, `CO[C@H]1O[C@H](CO)[C@@H](OC(=O)Nc2ccc(C(F)(F)F)cc2)[C@H](OC(=O)Nc2ccccc2-c2ccccc2)[C@@H]1OC(=O)Nc1ccccc1-c1ccccc1` showed a z-score of -0.35.

The compound `CC[C@H](C)C(=O)O[C@H]1CC[C@]2(C)C3=C(CCC2C1(C)C)[C@]1(C)CC[C@H]([C@H](C)CCCC(C)C)[C@@]1(C)CC3` (stereo not given in full) displayed a z-score of 0.628. To `COCCn1c(C(=O)N2CCCC2)cc2c1C[C@H]1CN(C(=O)c3ccccc3)[C@@](Cc3ccccc3)(C(=O)OC)[C@@H]21` belongs -0.688; to `C[C@]1(C(=O)NCC(F)(F)F)c2ccccc2C(=O)N(Cc2ccc(OC(F)(F)F)cc2)[C@H]1c1ccc(CO)cc1`, 0.157; to `CN(C)CCCNC(=O)[C@@H]1c2ccccc2C(=O)N(C2Cc3ccccc3C2)[C@H]1c1ccc(CO)cc1`, -0.311. Turning to `Cc1c(NC(=O)/C(C#N)=C/c2ccc(Cl)cc2)c(=O)n(-c2ccccc2)n1C`, the z-score is -0.512. In the case of `C=CCC(OC(C)=O)[C@@H]1[C@@H](N(Cc2ccc(-c3ccccc3)cc2)C(=O)c2cccc3ccccc23)c2cc(OCCCO)ccc2N1C(=O)c1ccc2ccccc2c1` (stereo not given in full), the z-score amounted to 0.0357.

Turning to `COCCOC(=O)N1C(=O)[C@@]2(c3ccccc31)[C@H](c1ccc(OCCO)cc1)N1[C@H](c3ccccc3)[C@H](c3ccccc3)OC(=O)[C@H]1[C@@H]2C(=O)N1CCN(c2ncccn2)CC1`, the z-score is -1.1. Take `C=C(/C(=C/C[C@@H](OC(C)=O)c1ccccc1OCCO)c1cc(C(=O)OC)ccc1OC)C(C)C`: the z-score was -0.503. To `CCCC[C@H]1OB(O)C[C@H]2C1=C(COC)C[C@H]1C(=O)C=CC(=O)[C@H]12` belongs -0.898; to `COc1ccc(NC(=O)O[C@H]2[C@H](OC(=O)Nc3ccc4c(c3)OCO4)[C@H](OC(=O)Nc3ccc4c(c3)OCO4)[C@@H](OC)O[C@@H]2CO)cc1`, -1.19; to `C=CCN1C(=O)[C@]2(O[C@H](CCO)[C@@H]([Si](C)(C)c3ccc(OC)cc3)[C@@H]2C)c2ccccc21`, -2.21. For the compound `COC(=O)[C@]1(CO)N=C(c2ccc(OCCCO)cc2)O[C@@H]1c1ccccc1CN=[N+]=[N-]`, the z-score was determined as 0.0223. To `COc1cccc(OC)c1C(=O)O[C@H]1[C@@H]2OC(=O)[C@H](Cc3cccc(Br)c3)C/C=C/C[C@@H](Cc3cccc(Br)c3)C(=O)O[C@H]2[C@@H](OC)O[C@@H]1CO` belongs -0.211. As for `COCCOC(=O)N1C(=O)[C@@]2(c3cc(C#CC4(O)CCCCCC4)ccc31)[C@H](C(=O)NC[C@H](O)c1ccccc1)[C@H]1C(=O)O[C@H](c3ccccc3)[C@H](c3ccccc3)N1[C@@H]2c1ccc(O)cc1`, the z-score is -0.113. To `O=C1C2C=CC(C(O)c3ccc([N+](=O)[O-])cc3)N(Nc3ccccc3)C2C(=O)N1c1ccccc1` (stereo not given) belongs -1.55; to `C=C(CCCC)C(=O)CC[C@H](OC(C)=O)c1ccccc1OCCO`, 0.346; to `C=C(COC)/C(=C/C[C@H](OC(=O)c1ccncc1)c1ccc(OCCO)cc1)c1cc(C(=O)OC)ccc1OC`, 0.0527. To `COC(=O)[C@@]1(Cc2ccc(OC)cc2)[C@@H]2[C@@H](CC(=O)[C@H]2CC(=O)C(=O)N2CCCC2)CN1C(=O)c1ccccc1` belongs -0.787; to `CCOC(=O)C[C@H]1[C@H](OC(=O)c2ccc(-c3ccccc3)cc2)[C@@H](NC(=O)CC(C)C)c2cc(OCCCO)ccc2N1C(=O)Cc1ccc(OC)cc1`, 0.185. Consider `C=CCN1C(=O)[C@]2(O[C@H](CCn3cc([C@H](O)c4ccccc4)nn3)[C@@H]([Si](C)(C)c3ccc(OC)cc3)[C@@H]2C)c2cc(N3C(=O)c4cccc5cccc3c45)ccc21`, for which the z-score is -1.33.
